Records with an inconclusive call do not appear. Active and inactive are the calls of the source. Unless noted, the call rests on the fitted dose curve; in most records, active means well fitted curve in the direction sought with a large enough effect in the repeat runs; inconclusive means weak or mixed curves; inactive means no such curve, though single readings can be large; an effect the other way counts as inactive or inconclusive.

The nature of test [1]: qHTS assay to identify small molecule antagonists of the retinoid acid receptor (RAR) signaling pathway - cell viability counter screen (AID 1159551). Further: nearly all actives have a fitted effect of over 35% in size. The conditions noted are these: C3RL4 cells viability, ATP luminescence (CellTiter-Glo), 6 h; series mostly up to 92.4 µM. An outline of the steps:
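Seed C3RL4 cells; next day add compound, then retinol to 1 uM final; incubate 6 h at 37 C; add CellTiter-Glo; read luminescence after 30 min at RT.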
On the technique in general: qHTS replaces the single test concentration by a dilution series.

Test [2] is described as follows: qHTS assay to identify small molecule antagonists of the retinoic acid receptor (RAR) signaling pathway (AID 1159552; further: nearly all actives have a fitted effect of over 50% in size; further: potency means the concentration at half of the fitted maximal effect). Conditions: C3RL4 RARE luciferase reporter, retinol-stimulated, 6 h; series mostly up to 92.4 µM. An outline of the steps:
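Antagonism of retinol-induced RARE reporter activity was measured in C3RL4 cells. Exposure to compounds and 1 uM final retinol lasted 6 hr at 37 C, with luminescence as endpoint.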

The nature of test [3]: qHTS assay to identify small molecule agonists of the retinoic acid receptor (RAR) signaling pathway (AID 1159553). Conditions: C3RL4 RARE luciferase reporter, agonist, 6 h; series mostly up to 73.3 µM. An outline of the steps:
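Activation of retinol signaling was monitored via a RARE luciferase reporter in C3RL4 cells. After 6 hr compound treatment at 37 C, detection reagent was added for 30 min at room temperature before luminescence reading.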

Test [4] in a line: qHTS assay to identify small molecule antagonists of the estrogen related receptor (ERR) signaling pathway - cell viability counter screen (AID 1224818).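 Further: viability measured after 17.5 h of compound exposure.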 The conditions noted are these: ERR reporter cell line viability counter screen; series mostly up to 46.1 µM. An outline of the steps: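 In the same ERR cell assay, compound-treated wells (17.5 h, 37 C) were multiplexed with a fluorogenic viability reagent, CellTiter-Fluor, read after 30 min to flag cytotoxic substances.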

The nature of test [5]: qHTS assay to identify small molecule antagonists of the estrogen related receptor (ERR) signaling pathway (AID 1224819; further: potency means the concentration at half of the fitted maximal effect; nearly all actives have a fitted effect of over 50% in size). Conditions: ERR reporter cell line, luciferase inhibition; series mostly up to 46.1 µM. An outline of the steps:
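qHTS in ERR cells, 2,000/well, 1536 format. Cpd (DMSO) added after 6 h settle, 18 h 37 C. One-Glo luminescence, 30 min RT.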

A short description of test [6]: qHTS assay to identify small molecule agonists of the estrogen related receptor (ERR) signaling pathway (AID 1224820). Conditions: ERR reporter cell line, luciferase agonist mode; series mostly up to 46.1 µM. An outline of the steps:
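Cells: ERR line from NTP, 2,000/well. Pre-incubation 6 h, 37 C/5% CO2. Compound (DMSO) pin transfer, 18 h 37 C. One-Glo, 30 min RT, luminescence.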

Test [7] relates to estrogen-related receptor alpha (ERRalpha) with PGC-1alpha coactivator, human. Nature of the test: qHTS assay to identify small molecule antagonists of the estrogen related receptor signaling pathway with the pleiotropic PPARgamma coactivator (PGC) (AID 1224821; calls by dose curve;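 further: lower luminescence signal means antagonism of PGC/ERR signalling; nearly all actives have a fitted effect of over 50% in size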). Conditions: ERR/PGC reporter cell line, luciferase, antagonist mode; series mostly up to 46.1 µM. An outline of the steps: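 Luminescent read-out (One-Glo, 30 min at room temperature) following 18 h treatment of PGC/ERR cells at 37 C with compounds delivered in DMSO. Cells had settled 6 h at 37 C/5% CO2 before dosing.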

Test [8] is described as follows: qHTS assay to identify small molecule agonists of the estrogen related receptor signaling pathway with the pleiotropic PPARgamma coactivator (PGC) (AID 1224823). The conditions noted are these: ERR/PGC reporter cell line, luciferase agonist mode; series mostly up to 46.1 µM. An outline of the steps:
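Steps: plate PGC/ERR cells at 2,000 cells/well; incubate 6 h, 37 C/5% CO2; pin-transfer compounds (DMSO); incubate 18 h, 37 C; add One-Glo; 30 min RT; read luminescence.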

`CSc1ccc(Oc2ccc(S(N)(=O)=O)cc2CN(C)C)cc1C`: the Potency entry in test [1] was “inactive”.

Turning to `CNC(=S)NC`, the Potency result in test [1] and in test [2] was “inactive” throughout.

For the compound `CCCCC(=O)O[C@]1(C(=O)CO)CC[C@H]2[C@@H]3CCC4=CC(=O)CC[C@]4(C)[C@H]3[C@@H](O)C[C@@]21C`, the Potency entry in test [1], in test [2] and in test [3] was “inactive” in each case.

Consider `CC(=O)[C@H]1CC[C@H]2[C@@H]3C=CC4=CC(=O)CC[C@@]4(C)[C@@H]3CC[C@]12C`, for which the Potency entry in test [2] and in test [3] was “inactive” in each case.

Regarding `Cc1cnc(C)c(C)n1`, the Potency result in test [1], in test [2] and in test [3] was “inactive” throughout.

`COc1cc2c(cc1OC)-c1cc(=Nc3c(C)cc(C)cc3C)n(C)c(=O)n1CC2`: the Potency result in test [1], in test [2], in test [7] and in test [8] was “inactive” each time. The result in test [4] and in test [6] was inactive. Further, the Potency in test [5] was 17.4 µM (active).

For `O=C(CS)OCCOC(=O)CS`, the Potency result in test [1] and in test [3] was “inactive” in each case. The Potency in test [2] was 27.3 µM (active).

For the compound `CN(C)CCOC1=Cc2ccccc2Sc2ccc(Cl)cc21`, the Potency entry in test [1] and in test [3] was “inactive” in each case.

For the compound `COCc1c(C(C)C)nc(C(C)C)c(/C=C/[C@@H](O)C[C@@H](O)CC(=O)O)c1-c1ccc(F)cc1`, the Potency result in test [1], in test [2] and in test [3] was “inactive” in each case.

As for `CC1(C)C2=CCCC(C)(C)[C@]23CC[C@H]1C3`, the Potency result in test [2] and in test [3] was “inactive” throughout.

As to `C[C@@H]1C[C@H]2[C@@H]3CCC4=CC(=O)C=C[C@]4(C)[C@@]3(F)[C@@H](O)C[C@]2(C)[C@H]1C(=O)CO`, the Potency result in test [1], in test [2] and in test [3] was “inactive” throughout.

With `CC(C)(C)CC(C)(C)c1ccc(OCCO)cc1`, the Potency entry in test [1], in test [2] and in test [3] was “inactive” throughout.

With `CCOC(=O)CC(=O)C(=O)OCC`, the Potency entry in test [1], in test [2] and in test [3] was “inactive” in each case.

With `CC[C@H](NC(=O)c1cc(F)ccc1NS(=O)(=O)c1cccc2cccnc12)c1ccccc1`, the Potency entry in test [1], in test [2] and in test [3] was “inactive” in each case.
